PTHR1 agonist: agonists of human PTHR1 parathyroid hormone receptor; Potency, µM (top dose mostly 115 µM), without a hit: at the highest dose activation, most hits filed as activators; Q03431; HEK293 GP2 PTHR1 cells, GloSensor cAMP luminescence, 1 h; 410,000 compounds, 0.075% hits; note: potency is the fitted concentration of half-maximal effect; nearly all actives have a fitted effect of over 55% in size
Target sequence (Q03431 whole entry, looked up): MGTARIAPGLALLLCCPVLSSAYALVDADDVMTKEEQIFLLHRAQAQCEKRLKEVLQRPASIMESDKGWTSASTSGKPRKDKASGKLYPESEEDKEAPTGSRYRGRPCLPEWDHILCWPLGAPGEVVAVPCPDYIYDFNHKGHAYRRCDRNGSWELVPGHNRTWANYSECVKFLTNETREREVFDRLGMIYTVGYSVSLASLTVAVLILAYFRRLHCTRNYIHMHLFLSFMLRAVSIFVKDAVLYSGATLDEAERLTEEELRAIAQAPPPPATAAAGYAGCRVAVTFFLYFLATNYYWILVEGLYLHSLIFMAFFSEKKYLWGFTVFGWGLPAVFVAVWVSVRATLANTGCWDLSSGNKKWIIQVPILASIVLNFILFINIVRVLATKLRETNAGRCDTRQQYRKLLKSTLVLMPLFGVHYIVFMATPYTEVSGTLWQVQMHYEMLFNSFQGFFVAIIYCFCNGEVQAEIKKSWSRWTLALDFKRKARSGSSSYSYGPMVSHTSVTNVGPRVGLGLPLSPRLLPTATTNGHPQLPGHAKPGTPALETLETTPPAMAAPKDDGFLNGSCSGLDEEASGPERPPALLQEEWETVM
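HEK-293-derived GP2 cells expressing PTHR1 and a GloSensor cAMP reporter, 3,000/well, plated overnight, given luciferin plus IBMX (each 0.5 mM as added) for 1 h at 37 °C, then compound for 1 h at 37 °C. Luminescence was read after 15 min at room temperature.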
TDP-43 yeast inh: rescues yeast growth from TDP-43 toxicity | TDP-43 expressing yeast growth rescue, BacTiter-Glo, 24 h | 410,000 compounds, 1.8% hits | Potency, µM (doses to about 46.1 µM), inactives show at the top dose growth rescue (activation), usual class: activators | AID 652104; note: potency is the fitted concentration of half-maximal effect; % of control where 0% means no effect; nearly all actives have a fitted effect of over 50% in size
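In this qHTS, compounds that restore growth of yeast expressing TDP-43 appear as activators. Cells (OD600=0.02, galactose medium, raffinose-pregrown) are incubated with compound 24 hr at 30 deg C and growth is quantified by BacTiter-Glo.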
aSyn rescue: alpha-synuclein toxicity inhibition in yeast; Yeast expressing alpha-synuclein, growth rescue, BacTiter-Glo, 24 h; Potency, µM (highest dose often 46.1 µM), for inactives: at the highest dose growth rescue (activation), actives largely listed as activators; 370,000 compounds, 0.14% hits; note: potency is the fitted concentration of half-maximal effect; % of control where 0% means no effect; nearly all actives have a fitted effect of over 65% in size
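Readout is rescue of growth in alpha-synuclein-expressing yeast, so inhibitors of toxicity appear as activators. Growth after 24 hr at 30 deg C in galactose medium is quantified by luminescence.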
Abeta yeast res: restores growth of yeast expressing A-beta42 peptide; yeast expressing A-beta42, growth rescue, OD600, 48 h; response scale: 0% DMSO, 100% iron-clioquinol control; Potency, µM (titrated, usually from 46.1 µM), most hits filed as activators; 410,000 compounds, 0.063% hits; AID 1347071; note: potency is the fitted concentration of half-maximal effect; nearly all actives have a fitted effect of over 55% in size
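Yeast growth medium received pinned compounds, then yeast cells expressing toxic A-beta were added; plates incubated at 30 C for 48 hr. Growth read as absorbance at 600 nm, normalized to DMSO and equimolar FeCl3 plus clioquinol controls.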
LDHA block: blocks human lactate dehydrogenase A | P00338 | purified LDHA, NADH/diaphorase-resazurin fluorescence; hits give low values | activity change, % (values are at about 110 or 230 µM) | 480,000 compounds, 0.15% hits | AID 1347041; in the data active = activity change below about -30%; inconclusive = mostly about -25% to -30%;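 note: plate controls were DMSO wells for no effect and wells without enzyme for full effect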
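Resorufin fluorescence (ex540/em590), read at 0 and 20 min after diaphorase/resazurin addition, reports the NADH left after a 5 min room-temperature reaction of 2 nM human LDH5 with 0.06 mM NADH and 0.2 mM pyruvate.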
FUS suppressor: suppressors of FUS proteinopathy in yeast; S. cerevisiae FUS-expressing, growth rescue, OD600, 24 h; Potency, µM (series often up to 76.6 µM), hits mostly activators; 390,000 compounds, 0.24% hits;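 note: potency is the fitted concentration of half-maximal effect; plate controls were DMSO vehicle for no effect and reference control for full effect; nearly all actives have a fitted effect of over 55% in size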
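Restored growth of FUS-toxic S. cerevisiae, read as 600 nm absorbance after 24 h at 30C in galactose medium (starting OD 0.005). Controls CP55940 and DMSO.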
* = called active by the depositor; i = inactive; u = inconclusive; x = no result shown; [ ] = remark or other dose. In the library only some 1.9% were active in any assay of this set; here they are far more common. Unless noted, calls come from the whole dose curve; as a rule, active = well fitted curve in the direction sought with a large enough effect; inconclusive = small, poorly fitted or top-dose-only effect, or another doubt; inactive = no such curve, though single readings can be large; an effect the other way counts as inactive or inconclusive.

SMILES	PTHR1 agonist	TDP-43 yeast inh	aSyn rescue	Abeta yeast res	LDHA block	FUS suppressor
Fc1cccc(Cl)c1C1SCc2nc3ccccc3n21 (stereo not given)	-63.8%	12.6µM*	6.2%	i	-1.5	i
CCN(CC)c1nc(NN)nc(Nc2ccc(C)c(Cl)c2)n1	u	12.6µM*	-9.5%	u	5.1	i
COc1ccc(-c2cnc(C)o2)cc1S(=O)(=O)Nc1c(C)cc(C)cc1C	i	25.1µM*	x	i	-5.2	i
CN(Cc1ccccc1)C(=O)CCn1c(=O)oc2ccccc21	-5.3%	15.2%	9.2%	i	-9.3	i
O=C(NC1CCSc2ccccc21)c1cc([N+](=O)[O-])ccc1N1CCOCC1 (stereo not given)	i	35.5µM*	-0.7%	i	-6.6	i
C/C(=N\Nc1ccc(F)cc1F)c1ccc(N2CCOCC2)cc1	-4.7%	1.4%	18.4%	i	3.8	i
Cc1ccccc1[C@@]1(C)ON(c2ccccc2C(F)(F)F)C1=O	-33.0%	10.8%	14.2%	i	6.4	i
CCCCCCCC(=O)N/N=C/c1cccc2ccccc12	x	x	x	x	5.6	x
Cc1cccc(/C=C(/C#N)c2nc3ccccc3[nH]2)c1	x	x	x	x	1.5	x
CCOCCn1c(=O)c2c(nc(-n3nc(C)c(C)c3C)n2CC)n(C)c1=O	x	x	x	x	0.3	x
COc1cc(/C=N/NC(=O)CNc2cccc(C(F)(F)F)c2)ccc1OC(=O)c1ccccc1F	x	x	x	x	-32.2*	x
O=C(Nc1ccc2ncccc2c1)c1ccccc1Cl	i	0.8%	-9.8%	i	-42.4*	i
CCOc1ccccc1Oc1c(C)oc2cc(OS(C)(=O)=O)ccc2c1=O	x	x	x	x	4.7	x
Cc1c(C2(O)CCCCC2)[nH]c2ccc(C(F)(F)F)cc12	-3.6%	3.55µM*	-61.8%	i	1.0	i
CCN1C(C(=O)c2ccccc2)=C(OC(=O)c2ccc(OC)cc2)c2ccccc2S1(=O)=O	1.4%	9.7%	x	i	1.6	i
COc1ccc(CNC(=O)c2ccc3c(Cl)c4c(nc3c2)CCCC4)c(OC)c1	-23.8%	20µM*	x	i	4.6	i
COc1ccc(/C=C/C(=O)Oc2ccc(C)c(C)c2)cc1OC	i	-15.1%	-16.4%	i	-3.9	u
O=C(Nc1ccccc1C(=O)Nc1ccc(Cl)cc1)c1cccnc1	i	14.1µM*	-3.4%	i	-0.4	i
Cc1ccc2nc3ccc(N4CCN(C)CC4)nn3c(=O)c2c1	i	22.5%	0.0%	i	-4.4	x
CCOC(=O)C1CCN(C2=NC(=O)/C(=C/c3ccc(OC)c(OC)c3)S2)CC1	i	u	0.4%	i	-3.4	i
Cc1ccc(CNCc2cccs2)s1	x	x	x	x	-0.4	x
Cc1ccc(CNC(=O)c2ccc(CSCc3cccc(C)c3)o2)cc1	-6.6%	35.5µM*	u	i	2.1	i
O=C(COc1ccc(F)cc1Cl)N1CCC(c2ccccc2)=N1	x	x	x	x	5.7	x
COC(=O)[C@]12C[C@H](CC(=O)NCc3ccc(OC)c(OC)c3)C(=O)N(Cc3cccc4ccccc34)C1=C[C@H](C1CCCC1)O[C@@H]2C	x	x	x	x	x	12.6µM*
Cc1noc(C)c1S(=O)(=O)N1CCCC1c1cc(C(C)C)no1 (stereo not given)	x	x	x	x	2.5	x
SMILES	PTHR1 agonist	TDP-43 yeast inh	aSyn rescue	Abeta yeast res	LDHA block	FUS suppressor
CC1(C(=O)Nc2cccc(OC(F)(F)F)c2)Cc2c(-c3ccc4c(c3)OCO4)ccnc2O1 (stereo not given)	-4.8%	0.3%	3.55µM*	i	0.0	i
CC1Cc2cc(S(=O)(=O)NCCC(=O)N(C)Cc3ccco3)ccc2N1C(=O)C1CC1 (stereo not given)	x	x	x	x	1.5	x
Cc1cc(C)nc(NC(=O)Cc2ccc(Cl)cc2)c1	-28.4%	17.8µM*	-7.4%	i	-2.2	i
O=C1C(=C(c2ccccc2)c2ccccc2)C(Cl)C(Cl)(Cl)c2ccccc21 (stereo not given)	x	x	x	x	96.9	x
O=C(/C=C/c1ccccc1)Nc1cccnc1Cl	-15.2%	7.94µM*	-7.9%	i	-2.3	i
Cn1c(-c2ccccc2F)cc2onc(-c3ccccc3)c2c1=O	-58.9%	20µM*	-12.1%	i	-15.6	i
CC(C)C1OC(CCc2ccccc2)Cc2[nH][nH]c(=O)c21 (stereo not given)	-32.9%	10.3%	1.5%	i	0.6	i
Cc1ccc(-c2nn(CCC(=O)NCc3ccccc3)c(=O)c3ccccc23)cc1	x	x	x	x	4.1	x
c1ccc(Cn2ccnc2)c(CNC2CCCCCC2)c1	x	x	x	x	2.4	x
Clc1ccc(-c2nc(CSc3nncc4ccccc34)no2)cc1	x	x	x	x	5.5	x
O=C(Nc1c(-c2ccccc2)nc2ccccn12)c1ccccc1	-13.9%	5.8%	-3.2%	i	-6.4	i
COc1cccc(OC)c1C(=O)NCCc1csc(-c2ccccn2)n1	x	x	x	x	-0.9	x
CCC(C)(C)C(=O)O[C@H]1C[C@@H](C)C=C2C=C[C@H](C)[C@H](CC[C@@H]3C[C@@H](O)CC(=O)O3)[C@H]21	i	14.1µM*	15.7%	i	10.0	i
COc1cc2cc(CCCOC(=O)c3ccc(F)cc3)oc(=O)c2cc1OC	-48.6%	20µM*	-4.9%	i	-4.4	i
Cc1nc(-c2ccccn2)nc(SCC(=O)N2CCOCC2)c1Cl	i	13.5%	-1.2%	i	-9.9	i
CC(C)N(C(=O)Cn1c(CN2CCCCC2)nc2ccccc21)c1ccccc1	x	x	x	x	-5.4	x
COc1ccc(C(C)=O)cc1COC(=O)C12CC3CC(CC(Br)(C3)C1)C2	x	x	x	x	10.5	x
CCOC(=O)c1ccc(NC(=O)CC2C(=O)N(c3ccc(F)cc3)C(=O)N2Cc2ccc3c(c2)OCO3)cc1 (stereo not given)	i	1.6%	x	i	3.1	39.8µM*
O=C(O)CNC(=S)N(Cc1ccccc1)Cc1cccs1	i	-12.9%[1.82 µM]	1.0%	i	0.2	i
CCOc1ccc(CC(=O)NCCc2sc(-c3cccc(F)c3)nc2C)cc1	-74.9%	u	x	i	-3.5	i
COc1ccc(OC)c(NC(=O)CCc2c(C)nc3c(-c4ccccc4)c(C)nn3c2C)c1	-0.3%	20µM*	x	i	5.8	u
Cc1ccc(OCc2ccccc2C)c([N+](=O)[O-])n1	i	11.2µM*	4.1%	i	-10.8	i

High-throughput results: PubChem BioAssay, National Center for Advancing Translational Sciences (NCATS)
